Our source for the growth values is PubChem BioAssay (NCI).

This is part of a sample that, as a whole, favours compounds with a hit. Of some 83,000 tested, about 20% had one in any assay.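 48-hour exposure, single concentration, 96-well plates; percent growth endpoint where 0 means no net growth. Active: below 10.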 Unmarked numbers belong to inactive results. Calls of active or inactive are those of the source.

Assay in all cases: NCI-60 one-dose screen, 48 h (100 = growth as untreated, 0 = no growth, -100 = all killed)
What all share (settings): 10 µM unless noted

For assay [1], the system named is DU-145 prostate.
Assay [2] deals with K-562 leukemia.
In assay [3] the test system is MALME-3M melanoma.
Assay [4] concerns MDA-MB-231 breast.
Assay [5] relates to RXF 393 renal.
Assay [6] deals with SF-268 CNS.
The subject of assay [7] is SF-295 CNS.
Assay [8] deals with SF-539 CNS.
Assay [9] concerns UACC-257 melanoma.
Assay [10] concerns M14 melanoma.

Take `COc1ccc2c(c1)O/C(=C\c1cccc(OCC(=O)Nc3nc(C)c(C)s3)c1)C2=O`: the growth in assay [1] is -96.2% (active); in assay [2], -41.3% (active); in assay [3] it was -54% (active); in assay [4], 21.2%; in [5] it was -66.3% (active); in [6], -55.4% (active). The growth in assay [7] is -80.2% (active); in [8], -78.9% (active); in assay [9] it was 88.5%; in [10], -15.1% (active).

Consider `Cc1nn(-c2ccccc2)c2nc3c(c(-c4ccc(Cl)cc4)c12)CNC1(CCSCC1)N3`, for which the growth is 110% in assay [1]; 93.1% in assay [2]; 96.5% in [3]; 96.9% in assay [4]; 88.8% in assay [5]; 101% in assay [6]. The growth is 103% in assay [7], 110% in [8], 107% in assay [9] and 94.1% in assay [10].

Regarding `COc1ccc2c(c1)O/C(=C/c1ccc(OCC(=O)c3ccccc3)cc1)C2=O`, the growth in [1] is 118%; in [2], 80.7%; in assay [3], 96.3%; in assay [4], 84.4%; in [5], 109%; in assay [6], 117%. The growth in assay [7] is 137%; in [8], 107%; in [9], 125%; in [10], 99.3%.

Take `CCN1CCN(c2cc(C)nc(NCc3cc(Nc4ccnc5cc(Cl)ccc45)ccc3F)n2)CC1`: the growth is 50.7% in assay [1]; 4.69% (active) in [2]; 107% in assay [3]; 26.4% in [4]; 58.5% in assay [5]; 58% in assay [6]. In addition, the growth in assay [7] is 31%; in [8], 55.7%; in assay [9] it was 69.2%; in assay [10], -64.3% (active).

On to `COc1ccc(-c2nc3c(c(=O)n2C(C)=O)C(c2ccc(Cl)cc2)c2sc4c(Cl)cccc4c2O3)cc1` (stereo not given), for which the growth in [1] is -5.67% (active); in assay [2], 2.48% (active); in [3] it was 39.8%; in [4], -41.2% (active); in assay [5] it was -27.4% (active); in assay [6], -9.95% (active). The growth in assay [7] is 1.12% (active); in [8] it was -51.8% (active); in [9] it was 12.2%; in [10] it was -36.3% (active).

With `N#C/C(=C\c1ccc(-c2ccccc2F)o1)c1nc(-c2ccco2)cs1`, the growth in assay [1] was 101%; in [2], 82.8%; in assay [3] it was 96%; in [4], 85.8%; in assay [5] it was 109%; in assay [6], 101%. For the same molecule, the growth in assay [7] is 98.6%; in assay [8] it was 98.1%; in [9], 99.7%; in assay [10] it was 94.8%.

As to `COc1ccccc1N1C(=O)/C(=C/C2=Cc3ccccc3OC2)SC1=S`, the growth is 100% in assay [1]; 75% in assay [2]; 92.9% in assay [3]; 88.1% in assay [4]; 103% in assay [5]; 109% in assay [6]. Also, the growth in assay [7] is 91.5%; in assay [8] it was 103%; in assay [9] it was 100%; in assay [10], 98.2%.

Turning to `Cc1nc2c(c(N3CCCc4ccccc43)n1)CCC2`, the growth is -8.95% (active) in assay [1]; 4.8% (active) in assay [2]; 54.2% in assay [3]; 18.1% in assay [4]; 33% in assay [5]; 16.9% in assay [6]. Moreover, the growth in assay [7] was 9.59% (active); in assay [8], 1.1% (active); in [9], 26.3%; in [10], -17.6% (active).

On to `COc1cc2c(cc1-c1c(C)noc1C)ncc1nc(C3CCCCC3)n(C3CCC(OC(F)F)CC3)c12` (stereo not given), for which the growth in assay [1] was 63%; in assay [2], 20.1%; in assay [3] it was 41.7%; in assay [4], 35.9%; in assay [5], 36.5%; in assay [6], 57%. For the same molecule, the growth in assay [7] is 33.9%; in [8], 47%; in assay [9], 40.3%; in assay [10], 39.6%.

As for `COc1ccc(NC(=O)CSc2nc(C)c(C(C)=O)n2-c2ccc([N+](=O)[O-])cc2)cc1`, the growth is 113% in [1]; 96.6% in assay [2]; 91.3% in assay [3]; 80.3% in assay [4]; 84.9% in [5]; 108% in assay [6]. The growth was 89% in [7], 102% in [8], 98.4% in assay [9] and 94.9% in [10].

Consider `Cc1cc(C)c(-c2c(C)cc(C)cc2CBr)c(CBr)c1`, for which the growth is 94.9% in assay [1]; 67.7% in [2]; 73.5% in assay [3]; 97.9% in [4]; 14.8% in assay [5]; 74.2% in assay [6]. In addition, the growth was 84.7% in [7], 96.4% in assay [8], 73.9% in assay [9] and 72.5% in assay [10].

In the case of `O=C(/C=C/c1cccc(O)c1)c1cccc(-n2cc(-c3ccc4ccccc4c3)[nH]c2=O)c1`, the growth in assay [1] is -17.3% (active); in assay [2], -40.4% (active); in [3], -6.88% (active); in assay [4], 14.7%; in assay [5], 29.8%; in [6], -6.97% (active). Moreover, the growth is 6.57% (active) in assay [7], -88.3% (active) in [8], 99.6% in assay [9] and 16.2% in [10].

Consider `N#Cc1c(-c2ccccc2)cc(-c2ccc(Nc3nc(Nc4ccc(F)cc4)nc(Nc4ccc(F)cc4)n3)cc2)nc1N`, for which the growth in assay [1] is 106%; in assay [2] it was 88.8%; in assay [3], 80.6%; in assay [4] it was 73.2%; in [5], 53.6%; in assay [6], 96.1%. For the same molecule, the growth is 65% in assay [7], 94.5% in [8], 104% in assay [9] and 108% in assay [10].
